High-throughput results: PubChem BioAssay, National Center for Advancing Translational Sciences (NCATS)
Sampled rows, rich in hits. Any-hit rate of the full collection: about 3.1%.
Vif-APOBEC3G blk = qHTS for Inhibitors of Vif-A3G Interactions: qHTS; Potency, µM (highest dose often 46.1 µM), inactives show top-dose activity, negative = active, hits mostly inhibitors; AID 602310, 2012; hit rate 0.076% among 410,000; DNA dC->dU-editing enzyme APOBEC-3G (Homo sapiens), Q9HC16; HeLa A3G-eYFP + Vif (tagged APOBEC3G with the HIV-1 protein that degrades it), YFP fluorescence, overnight; further: potency means the concentration at half of the fitted maximal effect; on the % scale 0 is the no-effect control and ±100 the full control effect; nearly all actives have a fitted effect of over 60% in size
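Read-out is eYFP fluorescence (Ex 488/Em 500-530) from Vif-expressing HeLa A3G-eYFP cells; more signal means A3G escaped Vif-mediated degradation. Cells plated overnight, compound pinned in, incubated overnight at 37 deg C.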
Vif-A3F inh = qHTS for Inhibitors of Vif-A3F Interactions: qHTS; AID 602313, 2012; Potency, µM (series often up to 46.1 µM), for the others: at the highest dose activity, negative = active; HeLa A3F-eYFP + Vif (tagged APOBEC3F with the HIV-1 protein that degrades it), YFP fluorescence increase; hit rate 0.2% among 390,000; further: potency means the concentration at half of the fitted maximal effect; % of control where 0% means no effect; nearly all actives have a fitted effect of over 65% in size
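HeLa cells stably expressing Vif plus C-terminally eYFP-tagged A3F were seeded, incubated overnight at 37 deg C, dosed with compound, incubated overnight again at 37 deg C. Yellow fluorescence (Ex 488/Em 500-530) reported blocked Vif-mediated A3F-eYFP degradation.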
VDR inhibitor = Inhibitors of the vitamin D receptor (VDR): qHTS; AID 504847, 2011; Potency, µM, without a hit: max response, negative = inhibition, actives largely listed as inhibitors; Vitamin D3 receptor (Homo sapiens), P11473; VDR-SRC2-3 peptide fluorescence polarization, 2 h; hit rate 0.93% among 400,000; further: potency means the concentration at half of the fitted maximal effect; on the % scale 0 is the no-effect control and ±100 the full control effect
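FP read-out; VDR + SRC2-3 coactivator peptide; 23 nl compound by pintool; 2 h RT incubation; reagents held at 4 deg C, protected from light.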
PLK1 PBD inh = qHTS for Inhibitors of PLK1-PDB (polo-like kinase 1 - polo-box domain): Primary Screen | Plk1 PBD binding of FITC phosphopeptide, fluorescence polarization | Potency, µM, for inactives: max response, negative = inhibition, actives largely listed as inhibitors | hit rate 2.8% among 360,000; further: potency means the concentration at half of the fitted maximal effect; series mostly up to about 57 µM; on the % scale 0 is the no-effect control and ±100 the full control effect; nearly all actives have a fitted effect of over 65% in size
Target sequence (P53350 whole entry, looked up, the tested form may be a part): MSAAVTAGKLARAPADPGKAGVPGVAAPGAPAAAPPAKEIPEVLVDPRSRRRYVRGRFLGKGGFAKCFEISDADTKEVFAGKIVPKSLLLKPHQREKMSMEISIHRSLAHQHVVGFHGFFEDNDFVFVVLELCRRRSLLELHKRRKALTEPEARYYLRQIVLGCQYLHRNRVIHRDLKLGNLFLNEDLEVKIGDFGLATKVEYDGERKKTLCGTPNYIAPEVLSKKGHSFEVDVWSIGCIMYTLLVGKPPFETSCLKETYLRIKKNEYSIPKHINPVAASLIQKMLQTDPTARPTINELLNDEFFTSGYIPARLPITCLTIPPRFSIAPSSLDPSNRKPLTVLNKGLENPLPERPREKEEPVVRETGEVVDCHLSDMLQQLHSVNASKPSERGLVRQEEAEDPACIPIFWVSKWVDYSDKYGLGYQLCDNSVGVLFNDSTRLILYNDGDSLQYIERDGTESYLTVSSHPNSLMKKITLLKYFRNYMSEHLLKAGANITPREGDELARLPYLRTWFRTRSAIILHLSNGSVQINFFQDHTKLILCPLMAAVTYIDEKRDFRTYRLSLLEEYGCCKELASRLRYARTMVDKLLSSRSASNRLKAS
TSHR antagonist = Antagonists of the Thyroid Stimulating Hormone Receptor: HTS campaign; Thyrotropin receptor (Homo sapiens), P16473; TSHR-expressing cells, TSH-stimulated cAMP HTRF, 2 h; hits give low values; activity change, negative = inhibition, % at 11.5 µM; hit rate 0.2% among 330,000; AID 504810, 2011;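 active means activity change below a set negative limit, meaning inhibition stronger than a set level, cut at about -70% in these data; inconclusive means activity change between two set negative limits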; further: on the % scale 0 is the no-effect control and ±100 the full control effect
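Competitive HTRF cAMP read-out (cryptate anti-cAMP antibody, cAMP-d2; 30 min, room temperature) in freshly harvested TSHR cells. Compounds added before TSH at EC80 (4nM final), followed by 2 hours' incubation at 37 deg C.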
VDR inh confirm = qHTS for Inhibitors of the vitamin D receptor (VDR): Hit Validation in Primary Screen; shares compounds with VDR inhibitor; VDR-coactivator inhibition assay, qHTS confirmation; Potency, µM, hits mostly inhibitors; hit rate 89% among 840; further: potency means the concentration at half of the fitted maximal effect
VDR FP fluor = qHTS for Inhibitors of the vitamin D receptor (VDR): Hit Validation using a Fluorescein Assay | shares compounds with VDR inhibitor | VDR-coactivator binding, fluorescein fluorescence polarization | Potency, µM (doses to about 57.1 µM), without a hit: at the highest dose activity change, negative = inhibition, hits mostly inhibitors | hit rate 48% among 840 | AID 602200, 2012; further: potency means the concentration at half of the fitted maximal effect
VDR bla = qHTS for Inhibitors of the vitamin D receptor (VDR): Hit Validation using a Beta-Lactamase Assay | shares compounds with VDR inhibitor | VDR beta-lactamase reporter cells, FRET ratio; cells co-treated with VDR agonist LG190178 | Potency, µM (doses to about 46.1 µM), for the others: top-dose activity change, negative = inhibition, usual class: inhibitors | hit rate 23% among 840 | AID 602202, 2012; further: potency means the concentration at half of the fitted maximal effect; on the % scale 0 is the no-effect control and ±100 the full control effect
VDR cytotox = qHTS for Inhibitors of the vitamin D receptor (VDR): Hit Validation using a Cytotoxicity Assay; shares compounds with VDR inhibitor; cytotoxicity counter-screen, cell viability, qHTS; Potency, µM (series often up to 48.3 µM), inactives show at the top dose activity change, negative = cytotoxicity, usual class: cytotoxic; hit rate 18% among 840; AID 602204, 2012;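 further: potency means the concentration at half of the fitted maximal effect; plate controls were DMSO for no effect and high-concentration cycloheximide for full effect; nearly all actives have a fitted effect of over 75% in size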
TbPYK inh = qHTS of Trypanosoma Brucei Inhibitors: Confirmatory Assay for Cherry-picked Compounds. shares compounds with PLK1 PBD inh. recombinant TbPYK, Kinase-Glo ATP luminescence. Potency, µM (highest dose often 76.9 µM), for the others: at the top dose activity change, negative = inhibition, most hits filed as inhibitors. hit rate 67% among 890; further: potency means the concentration at half of the fitted maximal effect; on the % scale 0 is the no-effect control and ±100 the full control effect; nearly all actives have a fitted effect of over 70% in size
TbPYK ADP-Glo = qHTS of Trypanosoma Brucei Inhibitors: Orthogonal Assay for Cherry-picked Compounds; shares compounds with PLK1 PBD inh; recombinant TbPYK, ADP-Glo luminescence, 60 min; hit rate 62% among 890; Potency, µM (titrated, usually from 76.9 µM), without a hit: at the top dose activity change, negative = inhibition, actives largely listed as inhibitors; further: potency means the concentration at half of the fitted maximal effect; on the % scale 0 is the no-effect control and ±100 the full control effect; nearly all actives have a fitted effect of over 75% in size
* = called active by the depositor; ? = inconclusive; nt = not tested or not shown. Unless noted, the call rests on the fitted dose curve; in most records, active means well fitted curve in the direction sought with a large enough effect; inconclusive means small, poorly fitted or top-dose-only effect, or another doubt; inactive means no such curve, though single readings can be large; an effect the other way counts as inactive or inconclusive.

SMILES	Vif-APOBEC3G blk	Vif-A3F inh	VDR inhibitor	PLK1 PBD inh	TSHR antagonist	VDR inh confirm	VDR FP fluor	VDR bla	VDR cytotox	others
Cn1c(-c2ccccc2)c(C(=O)CC#N)c2ccccc21	-3%	?	-14%	-6%	10	nt	nt	nt	nt
COc1ccccc1N1C(=O)C=C(Sc2nc(C)cc(C)n2)C1=O	3%	-8%	?	3µM*	2	2.8*	3.2µM*	21µM*	?	TbPYK inh=2.5µM*;TbPYK ADP-Glo=3.2µM*
Oc1ccc(-c2sc(Nc3ccccc3)n[n+]2-c2ccc(F)cc2)cc1	1%	5%	-19%	-20%	6	nt	nt	nt	nt
COc1ccc(C(=O)/C=C/C(=O)N(CC(=O)NC2CCCCC2)CC2CCCO2)c(O)c1 (stereo not given)	?	0%	8.9µM*	6.7µM*	-48	6.7*	?	13µM*	15µM*	TbPYK inh=7.1µM*;TbPYK ADP-Glo=10µM*
O=C(O)c1cccc(Nc2cc(Cl)c3nonc3c2[N+](=O)[O-])c1	-2%	-4%	13µM*	12µM*	15	8.4*	20µM*	31%	-4%
CCN(CC)S(=O)(=O)c1ccc(O)c(NS(=O)(=O)c2ccccc2F)c1	-3%	-5%	79µM*	24µM*	7	17*	-20%	2%	11%
O=C(/C=C/c1ccc(Cl)cc1)c1cccnc1	-30%	0%	25µM*	?	27	6*	5.6µM*	23%	7%
CC(Sc1cccc[n+]1[O-])C(=O)Nc1cccc([N+](=O)[O-])c1 (stereo not given)	1%	-7%	-16%	?	1	nt	nt	nt	nt
CSCC[C@H](NC(=O)CN)C(=O)N[C@@H](CC(=O)O)C(=O)N[C@@H](CO)C(=O)N[C@@H](CC(C)C)C(=O)N[C@@H](C)C(=O)N[C@@H](Cc1ccccc1)C(=O)N[C@@H](CO)C(=O)NCC(=O)NCC(=O)N[C@@H](CC(C)C)C(N)=O	nt	nt	4%	nt	nt	nt	nt	nt	nt
Cc1cc(Br)cc2c1N(Cc1ccccc1OC(C)C)C(=O)C2=O	nt	nt	13µM*	nt	nt	4*	3.5µM*	23µM*	?
C=C(C)CC(C)(C)C	nt	nt	-6%	nt	nt	nt	nt	nt	nt
O=C(O)CSc1cc(NS(=O)(=O)c2cccc([N+](=O)[O-])c2)c2ccccc2c1O	?	?	?	1.5µM*	9	5*	2.5µM*	?	?
O=C1/C(=C/c2ccccn2)COc2ccccc21	-2%	8%	?	-15%	38	13*	22µM*	?	-19%
CCS(=O)(=O)c1oc(-c2ccc(F)cc2)nc1S(=O)(=O)c1ccccc1	nt	nt	20µM*	nt	nt	4.5*	4µM*	5.8µM*	9.5µM*
COc1ccc(CCNC(=O)c2ccc(OCc3c(C)noc3C)cc2)cc1OC	3%	-24%	2%	7%	14	nt	nt	nt	nt
O=C(/C=C/c1ccccc1)Nc1cccc(S(=O)(=O)Nc2ccccc2F)c1	2%	0%	11µM*	1.2µM*	-7	4.2*	?	18%	?
Cc1ccc(C(=O)/C=C/c2ccc3ncccc3c2)cc1	-24%	1%	22µM*	-8%	15	12*	?	?	?
CCOc1ccc(NC(=O)c2nc(S(=O)(=O)Cc3ccccc3)ncc2Cl)cc1	-9%	nt	nt	nt	nt	nt	nt	nt	nt
COc1ccc(CN2CC[C@H]3C=CC[C@@H](C(=O)NCc4cccnc4)[C@H]3C2=O)cc1OC	-4%	nt	nt	nt	nt	nt	nt	nt	nt
CC(=O)Oc1ccc(-n2c(=O)c3ccccc3c3ccccc3c2=O)cc1	0%	0%	19%	-7%	-9	nt	nt	nt	nt
O=C(Nc1ccc(N2CCCCCC2)cc1)c1ccccc1Cl	?	14%	1%	-1%	-9	nt	nt	nt	nt
CCOc1ccc(/C=C/C(=O)c2c(O)cc(C)oc2=O)cc1	-9%	4%	?	0%	-15	16*	25µM*	?	12µM*
COCCN(Cc1cc2cccc(C)c2n2nnnc12)C(=O)C(F)(F)F	1%	-1%	-16%	-5%	26	nt	nt	nt	nt	TbPYK inh=3%;TbPYK ADP-Glo=-8%
O=S(=O)(/N=C(\Sc1ccc(Cl)cc1)c1ccccc1)c1ccccc1	1%	-12%	?	2.7µM*	-5	7.1*	22µM*	2%	-2%
CN(C)c1ccc(C(=O)C(O)c2ccccc2)cc1 (stereo not given)	-1%	nt	-4%	-7%	2	nt	nt	nt	nt
O=C(CCS(=O)(=O)c1nc(-c2cccs2)cc(C(F)(F)F)n1)Nc1ccc(Br)cc1	?	1%	14µM*	nt	nt	3.5*	4µM*	?	?
COc1ccc(NC(=O)COc2ccccc2C(=O)Nc2ccccc2)cc1	3%	nt	nt	nt	nt	nt	nt	nt	nt
